# In all, about 33,000 sequences were measured (“E-score (-0.5 to 0.5)”: median about -0.017, highest 2% from about 0.3 on). This excerpt belongs to a sample that is enriched for the highest values.
# Biological target: T1, Sut1 (UniProt P53032)
# T1 sequence: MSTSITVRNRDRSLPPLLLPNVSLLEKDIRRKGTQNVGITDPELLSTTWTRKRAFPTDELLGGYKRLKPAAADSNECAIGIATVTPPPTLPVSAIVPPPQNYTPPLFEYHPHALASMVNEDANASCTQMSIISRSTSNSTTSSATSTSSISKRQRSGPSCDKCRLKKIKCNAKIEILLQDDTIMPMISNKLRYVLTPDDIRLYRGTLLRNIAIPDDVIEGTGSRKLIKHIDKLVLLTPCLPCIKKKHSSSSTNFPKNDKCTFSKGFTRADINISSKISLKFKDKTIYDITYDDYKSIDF
# Experiment: PBM E-score (8-mer binding enrichment) (E-score (-0.5 to 0.5)); higher = stronger / more preferred TF binding
# Conditions: protein concentration: 200 nM; construct: GST-full length
# Protocol: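 Universal 'all 10-mer' protein binding microarrays (Agilent AMADID 015681) probed with GST-tagged S. cerevisiae TFs (full-length or DBD) made by in vitro transcription/translation (PURExpress), about 100-200 nM. Bound TF was detected with fluorescent anti-GST. Each ungapped 8-mer (which stands for itself and its reverse complement) is scored by the PBM enrichment score (E-score), a modified Wilcoxon-Mann-Whitney statistic from -0.5 to +0.5, computed with the Universal PBM Analysis Suite. Scale: above 0.35 generally sequence-specific binding.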
row,Sequence,PBM E-score
1,GAATTTAC,0.0497
2,AAATAATT,0.338
3,AAACAAAG,0.322
4,GACTCCGC,0.429
5,CAGACGAC,-0.213
6,CACCGGCG,0.117
7,CACCGTTA,0.0406
8,TCATTAAA,0.315
9,AAGTTATA,0.186
10,ATCCAGAC,-0.0133
11,ATGCAGCC,-0.0379
12,TAAAAACA,0.188
13,CCATTCGG,0.00649
14,ACCACACA,0.109
15,CGGTCTAG,-0.0195
16,TCACTCAA,0.0178
17,TCGGATAA,0.318
18,ATCCTCCA,-0.0869
19,AGGAGGAG,-0.183
20,CCCCGAAC,0.0945
21,CGTTCACA,0.0405
22,GGTACGGA,0.155

row,Sequence,PBM E-score
1,CGGGAGAC,0.132
2,ACTACTCC,0.226
3,AATGTCCA,0.0363
4,GCCGAAAA,0.263
5,AAAGTTCA,-0.00163
6,TCGAGAAA,0.103
7,GTGCGGAA,0.0942
8,CCGAGTAG,0.112
9,ATGCGGAA,0.0745
10,ATTGAAAC,0.184
11,CTAGGCCA,-0.145
12,GCGGAAAA,0.174
13,AGGCGACC,-0.207
14,ACGGACAG,-0.0929
15,GAACCGAA,0.13
16,AAATCGGG,0.0832
17,AATATATG,0.242
18,GGGAGAAA,-0.0502
19,TATATTAA,0.315
20,GACTCCTC,0.0705
21,ATCCCTCC,-0.194
22,ACCCTTAC,-0.129

row,Sequence,PBM E-score
1,CTCCGAGC,0.437
2,AAAATAGC,0.0485
3,GGTGTAGA,-0.149
4,CAAACTCG,-0.013
5,ATATTATA,0.249
6,AAAAATTC,0.235
7,CCGGACCA,0.241
8,CTACAATA,0.181
9,CCCTGGGC,-0.324
10,AAACTCCA,0.297
11,GGTCCGCA,0.241
12,AAACGGAC,0.147
13,TAATATGA,0.315
14,CCACCGGG,-0.0405
15,ACTCCGAC,0.489
16,CTGAATTC,-0.102
17,ACTCCGTG,0.473
18,AGCTCCTA,-0.173
19,AGCCTTCG,-0.203
20,TGTCCAAA,0.124
21,CTGGACTA,-0.0898
22,GACACGGA,0.296

row,Sequence,PBM E-score
1,GGTATGAA,0.114
2,ACGGAGTA,0.473
3,AAACGGAT,0.209
4,AGCCACTG,-0.0195
5,TATAATAA,0.298
6,CATAAGGA,-0.134
7,CACTTTAA,0.157
8,ACCGGACA,0.234
9,ATTAAATC,0.191
10,TGTTATAA,0.299
11,AGCCCATA,-0.137
12,GCCGGAGA,0.316
13,GGAGGTGA,0.0437
14,TCTAGCCA,-0.0636
15,CTAGGAGC,-0.306
16,CTCAGGAG,-0.179
17,AAATCCGT,0.149
18,GGACGGCA,-0.0542
19,CTCTGAGA,-0.0987
20,ATATATAC,0.31
